The source of these data is PubChem BioAssay (EPA / NIEHS).

For assay [1], the target named is Retinoic acid receptor alpha (Homo sapiens) (UniProt P10276). The experiment in a line: ATG_RARa_TRANS: Attagene TRANS-FACTORIAL HepG2 Assay for human Retinoic Acid Receptor alpha (RARa) (AID 2283005; active means hit-call score of the fitted dose curve at least 0.9, where 1 is the maximum;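 on AC50: potency for increased reporter signal meaning RARa activation over DMSO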). The method in brief:
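HepG2 transiently transfected with multiplex GAL4-UAS reporter units including a human RARa–GAL4 chimera; 24 h compound exposure. Reporter mRNA quantified by RT-PCR, 6-FAM labeling and capillary electrophoresis; gain of signal versus DMSO.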

Assay [2] in a line: BSK_3C_Proliferation: Cell Proliferation Assessment in the BioMAP Diversity Plus: 3C Assay (AID 2283006).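 On AC50: potency may reflect either rise or fall in cell number versus DMSO.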 The conditions noted are these: primary human endothelial cells (HUVEC). The method in brief: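 Human umbilical vein endothelial cells were grown sub-confluent and exposed to chemical for 48 h, then fixed with 10% TCA and stained with 0.1% sulforhodamine B; absorbance at 560 nm gave relative cell number, fitted bidirectionally against DMSO baseline.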

The target of assay [3] is Nuclear receptor subfamily 1 group I member 2 (Homo sapiens) (UniProt O75469). The experiment in a line: ATG_PXR_TRANS: Attagene TRANS-FACTORIAL HepG2 Assay for human Pregnane X Receptor (PXR) (AID 2283008; active means hit-call score of the fitted dose curve at least 0.9, where 1 is the maximum). The method in brief:
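Measures mRNA induction of a GAL4-UAS-driven reporter in human HepG2 cells transiently expressing PXR fused to Gal4, following 24 h treatment. DMSO served as negative control and baseline.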

Assay [4] addresses human Retinoic Acid Receptor gamma (RARg), RARG (gene 5916) (UniProt P13631). The experiment in a line: ATG_RARg_TRANS: Attagene TRANS-FACTORIAL HepG2 Assay for human Retinoic Acid Receptor gamma (RARg) (AID 2283009; active means hit-call score of the fitted dose curve at least 0.9, where 1 is the maximum). The method in brief:
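HepG2 cells transiently transfected with multiplexed reporter units expressing chimeric RARg-GAL4 and GAL4-UAS-driven reporters; 24 h compound exposure. Reporter mRNA quantified by RT-PCR with fluorescent labelling and capillary electrophoresis; gain-of-signal fitted relative to DMSO baseline.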

For assay [5], the target named is Retinoic acid receptor RXR-alpha (Homo sapiens) (UniProt P19793). The experiment in a line: ATG_RXRa_TRANS: Attagene TRANS-FACTORIAL HepG2 Assay for human Retinoid X Receptor alpha (RXRa) (AID 2283012; active means hit-call score of the fitted dose curve at least 0.9, where 1 is the maximum). The method in brief:
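HepG2 cells transiently transfected with multiplexed GAL4-UAS reporter units and chimeric NR-GAL4 fusions, dosed 24 h. Reporter mRNA measured by RT-PCR, FAM labelling, HpaI digestion and capillary electrophoresis; gain-of-signal fitted relative to DMSO baseline.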

In assay [6] the target is human Retinoid X Receptor beta (RXRb), RXRB (gene 6257) (UniProt P28702). The experiment in a line: ATG_RXRb_TRANS: Attagene TRANS-FACTORIAL HepG2 Assay for human Retinoid X Receptor beta (RXRb) (AID 2283013; active means hit-call score of the fitted dose curve at least 0.9, where 1 is the maximum). The method in brief: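 HepG2 cells transiently transfected with multiplexed reporter units driven by GAL4-UAS and exogenous chimeric NR-Gal4 proteins; treated 24 h. Reporter mRNA measured by RT-PCR, 6-FAM labelling and capillary electrophoresis; gain-of-signal fitted versus DMSO baseline.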
Sequence of human Retinoid X Receptor beta (RXRb), RXRB (gene 6257) (P28702 whole entry, looked up, the tested form may be a part): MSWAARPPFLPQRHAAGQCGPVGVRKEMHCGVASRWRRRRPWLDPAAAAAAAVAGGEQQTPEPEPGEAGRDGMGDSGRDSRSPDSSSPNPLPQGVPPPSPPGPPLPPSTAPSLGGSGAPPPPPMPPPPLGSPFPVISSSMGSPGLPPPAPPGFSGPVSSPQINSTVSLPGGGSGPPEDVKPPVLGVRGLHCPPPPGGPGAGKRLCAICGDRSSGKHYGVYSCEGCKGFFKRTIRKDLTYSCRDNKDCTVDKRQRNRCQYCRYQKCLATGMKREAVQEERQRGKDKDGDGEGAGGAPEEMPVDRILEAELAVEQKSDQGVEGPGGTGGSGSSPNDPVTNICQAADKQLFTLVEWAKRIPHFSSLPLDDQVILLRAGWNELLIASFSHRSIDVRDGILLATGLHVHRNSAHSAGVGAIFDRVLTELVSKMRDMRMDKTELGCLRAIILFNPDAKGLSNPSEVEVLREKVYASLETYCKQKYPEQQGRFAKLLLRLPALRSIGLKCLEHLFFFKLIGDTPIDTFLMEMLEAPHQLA

In assay [7] the target is human Thyroid Receptor alpha (THRa1), THRA (gene 7067) (UniProt P10827). The experiment in a line: ATG_THRa1_TRANS: Attagene TRANS-FACTORIAL HepG2 Assay for human Thyroid Receptor alpha (THRa1) (AID 2283014; active means hit-call score of the fitted dose curve at least 0.9, where 1 is the maximum). The method in brief: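 HepG2 cells transiently transfected with multiplexed GAL4-UAS reporter units for exogenous chimeric THRa1-Gal4; reporter mRNA measured 24 h after dosing by RT-PCR, 6-FAM labelling, HpaI digestion and capillary electrophoresis. Gain-of-signal fitted versus DMSO baseline.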
Sequence of human Thyroid Receptor alpha (THRa1), THRA (gene 7067) (P10827 whole entry, looked up, the tested form may be a part): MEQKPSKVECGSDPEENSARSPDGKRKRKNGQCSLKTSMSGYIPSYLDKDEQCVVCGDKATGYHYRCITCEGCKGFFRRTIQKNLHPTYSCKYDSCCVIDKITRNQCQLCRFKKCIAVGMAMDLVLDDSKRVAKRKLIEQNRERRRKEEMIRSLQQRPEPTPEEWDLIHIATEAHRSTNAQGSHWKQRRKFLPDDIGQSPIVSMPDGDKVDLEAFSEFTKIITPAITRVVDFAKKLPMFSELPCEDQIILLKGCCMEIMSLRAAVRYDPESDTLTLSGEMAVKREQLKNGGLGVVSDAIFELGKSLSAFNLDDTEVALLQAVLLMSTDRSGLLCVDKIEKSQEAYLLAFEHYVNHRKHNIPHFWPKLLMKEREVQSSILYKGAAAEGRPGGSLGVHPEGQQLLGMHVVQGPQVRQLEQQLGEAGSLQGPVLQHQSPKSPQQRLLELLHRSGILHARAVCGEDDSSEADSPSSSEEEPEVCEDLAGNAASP

Read-out in assay [8]: E-selectin (Homo sapiens) (UniProt P16581)
The experiment in a line: BSK_3C_Eselectin: BioMAP Diversity Plus: 3C Assay for Eselectin Biomarker Activity (AID 2283015).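 On outcome: cell surface E-selectin protein quantified by ELISA 24 h after dosing.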 The conditions noted are these: primary human endothelial cells (HUVEC); actives raise or lower the signal. The method in brief: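 Primary human umbilical vein endothelial cells (3C system) were dosed with chemical and cell-surface E-selectin measured by ELISA 24 h later. Bidirectional curve fitting used DMSO as negative control and baseline.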

Read-out in assay [9]: Interleukin-1 alpha (IL1a), IL1A (gene 3552)
The experiment in a line: BSK_BE3C_IL1a: BioMAP Diversity Plus: BE3C Assay for Interleukin-1 alpha (IL1a) Biomarker Activity (AID 2283016). Particulars: primary human bronchial epithelial cells; actives raise or lower the signal. The method in brief:
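Human primary bronchial epithelial cells (BE3C system) were dosed with compound and IL-1a measured by ELISA 24 h later. Activity was fitted bidirectionally against DMSO baseline; cytotoxicity was tracked in parallel cultures by SRB total-protein staining.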

Read-out in assay [10]: Monocyte Chemoattractant Protein-1 (MCP1), CCL2 (gene 6347)
The experiment in a line: BSK_3C_MCP1: BioMAP Diversity Plus: 3C Assay for Monocyte Chemoattractant Protein-1 (MCP1) Biomarker Activity (AID 2283017). Particulars: primary human endothelial cells (HUVEC); actives raise or lower the signal. The method in brief: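 Primary human umbilical vein endothelial cells (3C system) were exposed to test chemical for 24 h, after which MCP-1 was quantified by ELISA. Activity was fitted bidirectionally against DMSO as negative control and baseline.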

Read-out in assay [11]: Monocyte Chemoattractant Protein-1 (MCP1), CCL2 (gene 6347)
The experiment in a line: BSK_4H_MCP1: BioMAP Diversity Plus: 4H Assay for Monocyte Chemoattractant Protein-1 (MCP1) Biomarker Activity (AID 2283018). The conditions noted are these: primary human endothelial cells (HUVEC); actives raise or lower the signal. The method in brief: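 Human umbilical vein endothelial cells (4H system) dosed with chemical; MCP-1 measured by ELISA 24 h after dosing. Bidirectional curve fitting against DMSO negative control as baseline; parallel SRB total-protein staining tracks overt cytotoxicity.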

Read-out in assay [12]: Human Leukocyte Antigen - DR isotype (HLADR), HLA-DRA (gene 3122)
The experiment in a line: BSK_3C_HLADR: BioMAP Diversity Plus: 3C Assay for Human Leukocyte Antigen - DR isotype (HLADR) Biomarker Activity (AID 2283019).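 On outcome: ELISA of cell-surface HLA-DR on HUVEC 24 h after dosing.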 Particulars: primary human endothelial cells (HUVEC); actives raise or lower the signal. The method in brief:
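Primary human umbilical vein endothelial cells (3C system) were dosed with compound and cell-surface HLA-DR was quantified by ELISA at 24 h. Activity was fitted bidirectionally against DMSO as negative control and baseline.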

Read-out in assay [13]: Interleukin-8 (IL8), CXCL8 (gene 3576)
The experiment in a line: BSK_3C_IL8: BioMAP Diversity Plus: 3C Assay for Interleukin-8 (IL8) Biomarker Activity (AID 2283020). Particulars: primary human endothelial cells (HUVEC); actives raise or lower the signal. The method in brief: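 Primary human umbilical vein endothelial cells (3C system) were exposed to test chemical for 24 h, then IL-8 was quantified by ELISA. Responses were fitted bidirectionally against DMSO vehicle as baseline.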

Assay [14] deals with human Peroxisome Proliferator-activated Receptor delta (PPARd), PPARD (gene 5467) (UniProt Q03181). The experiment in a line: ATG_PPARd_TRANS: Attagene TRANS-FACTORIAL HepG2 Assay for human Peroxisome Proliferator-activated Receptor delta (PPARd) (AID 2283002; active means hit-call score of the fitted dose curve at least 0.9, where 1 is the maximum). The method in brief: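 HepG2 cells transiently transfected with GAL4-UAS multiplexed reporter units driven by exogenous chimeric NR-GAL4 proteins; 24 h compound exposure. Reporter mRNA measured by RT-PCR, 6-FAM primer extension, HpaI digestion and capillary electrophoresis; gain of signal fitted relative to DMSO.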
Sequence of human Peroxisome Proliferator-activated Receptor delta (PPARd), PPARD (gene 5467) (Q03181 whole entry, looked up, the tested form may be a part): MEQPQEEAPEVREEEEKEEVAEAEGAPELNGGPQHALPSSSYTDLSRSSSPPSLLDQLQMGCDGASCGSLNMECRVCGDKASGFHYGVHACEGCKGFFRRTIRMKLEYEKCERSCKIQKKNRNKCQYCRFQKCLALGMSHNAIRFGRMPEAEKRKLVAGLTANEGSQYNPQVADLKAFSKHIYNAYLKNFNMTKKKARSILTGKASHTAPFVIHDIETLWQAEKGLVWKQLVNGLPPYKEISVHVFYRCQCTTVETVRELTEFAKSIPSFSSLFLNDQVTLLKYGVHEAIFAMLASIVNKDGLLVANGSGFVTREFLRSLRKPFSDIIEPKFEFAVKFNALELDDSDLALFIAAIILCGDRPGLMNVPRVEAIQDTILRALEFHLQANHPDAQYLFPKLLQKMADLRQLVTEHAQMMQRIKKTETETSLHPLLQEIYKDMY

Assay [15] addresses human RAR-related Orphan Receptor gamma (RORg), RORC (gene 6097) (UniProt P51449). The experiment in a line: ATG_RORg_TRANS: Attagene TRANS-FACTORIAL HepG2 Assay for human RAR-related Orphan Receptor gamma (RORg) (AID 2283011; active means hit-call score of the fitted dose curve at least 0.9, where 1 is the maximum). The gist of the method: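 Readout: reporter transcript induction (RT-PCR, fluorescent primer extension, capillary electrophoresis) after 24 h compound exposure of transiently transfected HepG2 cells carrying a RORg-Gal4 chimera and GAL4-UAS reporters; DMSO served as baseline, with increasing signal fitted.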

Assay [16] has as its target Peroxisome proliferator-activated receptor gamma (Homo sapiens) (UniProt P37231). The experiment in a line: ATG_PPARg_TRANS: Attagene TRANS-FACTORIAL HepG2 Assay for human Peroxisome Proliferator-activated Receptor-gamma (PPARg) (AID 2283007; active means hit-call score of the fitted dose curve at least 0.9, where 1 is the maximum). The gist of the method: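 Liver-derived HepG2 cells expressing an exogenous NR-Gal4 chimera alongside GAL4-UAS reporter genes; 24 h exposure. Fluorescence of reporter RT-PCR products, separated by capillary electrophoresis, gives mRNA induction relative to DMSO.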

Read-out in assay [17]: Monokine induced gamma interferon (MIG), CXCL9 (gene 4283)
The experiment in a line: BSK_3C_MIG: BioMAP Diversity Plus: 3C Assay for Monokine induced gamma interferon (MIG) Biomarker Activity (AID 2283021).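 On AC50: MIG protein level measured by immunoassay in the treated endothelial cultures.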 The conditions noted are these: primary human endothelial cells (HUVEC); actives raise or lower the signal. The method in brief: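 Primary human umbilical vein endothelial cells in the 3C system were exposed to chemical for 24 h, after which MIG was quantified by ELISA. Activity was fitted bidirectionally against DMSO as negative control and baseline.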

The target in assay [18] is human Peroxisome Proliferator-activated Receptor alpha (PPARa), PPARA (gene 5465) (UniProt Q07869). The experiment in a line: ATG_PPARa_TRANS: Attagene TRANS-FACTORIAL HepG2 Assay for human Peroxisome Proliferator-activated Receptor alpha (PPARa) (AID 2283001; active means hit-call score of the fitted dose curve at least 0.9, where 1 is the maximum;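 further: potency for gain of reporter signal over DMSO so agonist or activator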). The method in brief: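 Measures transcriptional activity of an exogenous chimeric PPARa-Gal4 protein in transiently transfected HepG2 cells after 24 h dosing. Reporter mRNA quantified via RT-PCR and capillary electrophoresis; DMSO served as negative control.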
Sequence of human Peroxisome Proliferator-activated Receptor alpha (PPARa), PPARA (gene 5465) (Q07869 whole entry, looked up, the tested form may be a part): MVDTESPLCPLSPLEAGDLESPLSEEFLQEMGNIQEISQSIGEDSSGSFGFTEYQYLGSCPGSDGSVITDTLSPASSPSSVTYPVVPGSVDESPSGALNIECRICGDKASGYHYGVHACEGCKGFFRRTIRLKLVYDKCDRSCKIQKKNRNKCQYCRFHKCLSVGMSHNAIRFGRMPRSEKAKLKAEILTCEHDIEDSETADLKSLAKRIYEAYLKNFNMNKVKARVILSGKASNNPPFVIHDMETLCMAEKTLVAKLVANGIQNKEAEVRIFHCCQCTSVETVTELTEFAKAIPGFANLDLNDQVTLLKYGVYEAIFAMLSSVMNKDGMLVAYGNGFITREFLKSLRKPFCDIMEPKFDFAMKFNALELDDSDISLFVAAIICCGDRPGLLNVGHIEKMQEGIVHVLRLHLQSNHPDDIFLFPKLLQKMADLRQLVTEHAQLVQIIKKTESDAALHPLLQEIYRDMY

For assay [19], the target named is human RAR-related Orphan Receptor beta (RORb), RORB (gene 6096) (UniProt Q92753). The experiment in a line: ATG_RORb_TRANS: Attagene TRANS-FACTORIAL HepG2 Assay for human RAR-related Orphan Receptor beta (RORb) (AID 2283010; active means hit-call score of the fitted dose curve at least 0.9, where 1 is the maximum). The gist of the method:
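HepG2 cells were transiently transfected with multiplexed GAL4-UAS reporter units expressing chimeric nuclear receptor–GAL4 proteins, then dosed for 24 h. Reporter mRNA was quantified by RT-PCR with fluorescent labelling and capillary electrophoresis; gain of signal was fitted relative to DMSO.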

Values joined by “and” are separate entries in the source; they are usually repeats but may differ in a detail not shown here. Equal entries are not always repeated. Records with an inconclusive call do not appear. Active and inactive are the calls of the source. How the source made its calls, unless noted: active means hit-call score of the fitted dose curve at least 0.9, where 1 is the maximum; inactive means score below 0.9.

Sequence of Nuclear receptor subfamily 1 group I member 2 (Homo sapiens) (O75469 whole entry, looked up, the tested form may be a part): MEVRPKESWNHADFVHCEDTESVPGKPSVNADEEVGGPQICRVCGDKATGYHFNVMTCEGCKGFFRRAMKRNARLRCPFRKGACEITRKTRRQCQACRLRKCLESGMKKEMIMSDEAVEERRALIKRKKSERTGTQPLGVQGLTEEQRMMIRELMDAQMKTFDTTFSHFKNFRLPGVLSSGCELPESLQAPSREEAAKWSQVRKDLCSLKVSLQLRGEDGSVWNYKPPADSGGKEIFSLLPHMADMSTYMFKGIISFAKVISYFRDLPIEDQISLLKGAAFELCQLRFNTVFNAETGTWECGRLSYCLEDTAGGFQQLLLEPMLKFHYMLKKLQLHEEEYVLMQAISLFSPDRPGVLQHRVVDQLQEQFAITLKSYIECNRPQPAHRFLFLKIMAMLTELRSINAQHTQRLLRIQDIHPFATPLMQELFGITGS
Sequence of Retinoic acid receptor RXR-alpha (Homo sapiens) (P19793 whole entry, looked up, the tested form may be a part): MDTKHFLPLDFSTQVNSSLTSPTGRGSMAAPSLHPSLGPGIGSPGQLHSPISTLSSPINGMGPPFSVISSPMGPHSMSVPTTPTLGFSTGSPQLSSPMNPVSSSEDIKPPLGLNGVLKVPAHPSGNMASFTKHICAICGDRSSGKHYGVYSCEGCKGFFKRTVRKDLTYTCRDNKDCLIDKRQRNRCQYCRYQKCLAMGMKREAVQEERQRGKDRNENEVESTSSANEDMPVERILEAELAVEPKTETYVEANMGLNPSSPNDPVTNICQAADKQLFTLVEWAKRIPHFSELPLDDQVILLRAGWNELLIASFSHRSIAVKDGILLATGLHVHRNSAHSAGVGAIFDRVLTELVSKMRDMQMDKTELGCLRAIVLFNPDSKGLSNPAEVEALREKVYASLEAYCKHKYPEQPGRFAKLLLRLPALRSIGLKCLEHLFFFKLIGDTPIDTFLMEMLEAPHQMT
Sequence of E-selectin (Homo sapiens) (P16581 whole entry, looked up): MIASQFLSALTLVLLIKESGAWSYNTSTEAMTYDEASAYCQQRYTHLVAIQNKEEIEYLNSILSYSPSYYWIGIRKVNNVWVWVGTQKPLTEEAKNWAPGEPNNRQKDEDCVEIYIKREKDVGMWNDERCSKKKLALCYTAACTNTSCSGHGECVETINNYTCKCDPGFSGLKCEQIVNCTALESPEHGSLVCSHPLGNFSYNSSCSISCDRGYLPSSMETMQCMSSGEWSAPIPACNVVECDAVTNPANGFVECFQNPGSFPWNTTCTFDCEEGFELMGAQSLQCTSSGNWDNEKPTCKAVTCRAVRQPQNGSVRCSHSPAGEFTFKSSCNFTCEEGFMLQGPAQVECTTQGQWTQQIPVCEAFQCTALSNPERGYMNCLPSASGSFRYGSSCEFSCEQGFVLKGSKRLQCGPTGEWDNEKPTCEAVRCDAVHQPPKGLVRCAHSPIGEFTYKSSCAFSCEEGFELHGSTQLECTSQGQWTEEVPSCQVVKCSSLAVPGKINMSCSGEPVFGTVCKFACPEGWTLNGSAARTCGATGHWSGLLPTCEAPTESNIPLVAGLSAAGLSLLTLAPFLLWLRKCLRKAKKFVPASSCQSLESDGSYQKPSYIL
Sequence of human Retinoic Acid Receptor gamma (RARg), RARG (gene 5916) (P13631 whole entry, looked up, the tested form may be a part): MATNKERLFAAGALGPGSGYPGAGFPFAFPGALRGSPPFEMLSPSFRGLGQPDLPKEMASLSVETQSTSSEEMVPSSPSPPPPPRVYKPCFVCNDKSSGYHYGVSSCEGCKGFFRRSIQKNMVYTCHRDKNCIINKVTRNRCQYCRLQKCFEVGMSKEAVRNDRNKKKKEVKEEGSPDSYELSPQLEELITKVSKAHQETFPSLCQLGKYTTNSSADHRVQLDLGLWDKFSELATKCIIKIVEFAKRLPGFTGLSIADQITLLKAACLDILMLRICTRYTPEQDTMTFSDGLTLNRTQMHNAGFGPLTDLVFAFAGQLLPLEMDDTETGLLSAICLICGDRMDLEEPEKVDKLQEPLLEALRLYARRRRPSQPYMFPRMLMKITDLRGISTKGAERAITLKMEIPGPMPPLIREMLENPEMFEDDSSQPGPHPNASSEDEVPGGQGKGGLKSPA
Sequence of Retinoic acid receptor alpha (Homo sapiens) (P10276 whole entry, looked up, the tested form may be a part): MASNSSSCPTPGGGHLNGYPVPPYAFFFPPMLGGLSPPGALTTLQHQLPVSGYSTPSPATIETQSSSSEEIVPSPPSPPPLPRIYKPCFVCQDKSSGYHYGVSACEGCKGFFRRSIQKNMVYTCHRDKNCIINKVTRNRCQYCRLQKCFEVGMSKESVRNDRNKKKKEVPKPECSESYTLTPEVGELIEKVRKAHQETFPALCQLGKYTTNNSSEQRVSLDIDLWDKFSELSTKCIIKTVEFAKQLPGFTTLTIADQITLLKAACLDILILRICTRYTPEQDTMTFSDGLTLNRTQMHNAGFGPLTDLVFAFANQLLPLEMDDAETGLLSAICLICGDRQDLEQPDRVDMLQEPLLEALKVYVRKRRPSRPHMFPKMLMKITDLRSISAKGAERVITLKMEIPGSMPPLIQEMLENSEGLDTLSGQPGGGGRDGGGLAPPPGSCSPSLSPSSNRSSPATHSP
Sequence of Peroxisome proliferator-activated receptor gamma (Homo sapiens) (P37231 whole entry, looked up, the tested form may be a part): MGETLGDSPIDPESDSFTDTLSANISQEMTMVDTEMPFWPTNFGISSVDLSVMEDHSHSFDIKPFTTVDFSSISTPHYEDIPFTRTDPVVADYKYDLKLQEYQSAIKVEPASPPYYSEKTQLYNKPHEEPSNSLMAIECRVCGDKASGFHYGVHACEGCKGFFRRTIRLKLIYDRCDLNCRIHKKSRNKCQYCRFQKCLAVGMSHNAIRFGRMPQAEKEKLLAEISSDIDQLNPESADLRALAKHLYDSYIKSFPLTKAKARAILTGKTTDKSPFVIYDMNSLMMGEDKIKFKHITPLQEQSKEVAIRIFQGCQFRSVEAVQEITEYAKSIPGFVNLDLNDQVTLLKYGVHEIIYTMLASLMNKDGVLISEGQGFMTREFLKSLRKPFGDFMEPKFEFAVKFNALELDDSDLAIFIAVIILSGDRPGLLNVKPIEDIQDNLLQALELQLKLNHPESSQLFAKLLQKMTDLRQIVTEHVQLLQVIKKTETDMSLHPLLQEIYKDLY

By AC50 is commonly meant the concentration at which the activity in the assay is half-maximal. In the case of `CC(C)(c1cc(Br)c(O)c(Br)c1)c1cc(Br)c(O)c(Br)c1`, the outcome in assay [1], in [4], in assay [5], in [6] and in assay [7] was inactive. Moreover, the AC50 was 28 µM (active) in [2]; 6.78 µM (active) and 10.5 µM (active) in assay [3]; 29 µM (active) in [8]; 5.72 µM (active) in assay [9]; 29.9 µM (active) in [10]; 26.6 µM (active) in [11]. Also, the AC50 in assay [12] is 27.2 µM (active); in assay [13], 31.8 µM (active).
Regarding `O=C(OCCCCCCOC(=O)c1ccccc1)c1ccccc1`, the compound was called inactive in assay [14], in assay [3], in assay [4], in [15], in assay [6] and in assay [7]. For the same compound, the result in assay [8], in assay [9], in assay [10], in assay [11], in assay [12] and in assay [13] was inactive. Moreover, the AC50 in assay [2] is 20.7 µM (active).
In the case of `CC[C@@H]1C[C@H](N(Cc2cc(C(F)(F)F)cc(C(F)(F)F)c2)C(C)=O)c2cc(C(F)(F)F)ccc2N1C(=O)OC(C)C`, the compound was called inactive in assay [14], in assay [2], in assay [16], in assay [4], in [5] and in assay [6]. Also, the result in assay [8], in [9], in assay [10], in assay [11], in assay [12] and in [13] was inactive. The AC50 in assay [1] is 1.1 µM (active); in assay [3], 118 nM (active).
Regarding `COc1cccc([C@H](O)C2CCN(CCc3ccc(F)cc3)CC2)c1OC`, the compound was called inactive in [14], in assay [2], in assay [3], in assay [4], in assay [5] and in assay [8]. Besides, the result in assay [9], in [10], in assay [11], in [12], in [13] and in [17] was inactive.
As for `CCCCCCCCCC(=O)O`, the AC50 in assay [18] is 29.1 µM (active); in assay [6] it was 30.2 µM (active) and 68.3 µM (active). The result in assay [2], in assay [3], in assay [4], in assay [19], in assay [5] and in assay [8] was inactive. Moreover, the outcome in assay [9], in assay [10], in [11], in assay [12], in assay [13] and in [17] was inactive.
On to `CN1C(=O)N(c2ccccc2Br)Cc2cnc(Nc3ccc4c(c3)OCC(CO)O4)nc21` (stereo not given), for which the AC50 was 2.28 µM (active) in [2]; 15.2 µM (active) in assay [8]; 2.57 µM (active) in assay [9]; 14.7 µM (active) in assay [10]; 2.11 µM (active) in assay [11]; 9 µM (active) in assay [12]. The AC50 in assay [13] was 12.2 µM (active); in assay [17], 25.3 µM (active). The compound was classed as inactive in [3].
